A selection: hits, their analogues and other compounds. The true share with any hit is near 8.1%.
PD-1 reversal = reversal of PD-1 mediated T-cell inhibition | primary human CD4 T cells, PD-L1 beads, CellTiter-Glo 96 h | AID 2316 | 29,000 tested, under 10 active | activation, % (test concentration not listed); call rule not given here
Hedgehog inh = Sonic Hedgehog pathway inhibition. Shh-LIGHT2 Gli-luciferase reporter, 30 h. actives 2.1% (n = 22,000). inhibition, % (test concentration not listed). AID 2313;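 active = mean inhibition across valid replicates above about 65%, limit read from the data; inconclusive = mean under the limit, yet half or more replicates past it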;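 note: pathway switched on by Shh-conditioned medium diluted 1 in 25 in low serum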
MITF inh = blocks MITF activity. inhibition, % (no concentration beside the values). TRPM1 promoter luciferase, luminescence, 24 h. actives 0.28% (n = 37,000); in the data active = inhibition above about 85%; inconclusive = no clear call, values can overlap the other calls; inactive = below about 68%;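 note: human melanocyte line stably carrying TRPM1 promoter luciferase reporter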
NOMO-1 viab = STK33 inhibitor candidate reducing NOMO-1 cell viability | NOMO-1 AML viability, CellTiter-Glo luminescence, 72 h | inhibition, % (test concentration not listed) | actives 7.5% (n = 37,000) | AID 2330; in the data active = inhibition above about 80%; inconclusive = no clear call, values can overlap the other calls
Hits are given with their value.

Results for C[C@H]1CN([C@@H](C)CO)C(=O)c2cccc(NC(=O)Nc3ccc(C(F)(F)F)cc3)c2O[C@H]1CN(C)C(=O)Nc1ccc(C(F)(F)F)cc1 ?
PD-1 reversal: inactive; Hedgehog inh: inactive; MITF inh: inactive; NOMO-1 viab: inactive

Results for C[C@H](CO)N1C[C@H](C)[C@H](CN(C)Cc2ccc(C(F)(F)F)cc2)Oc2ccc(NC(=O)Nc3ccc(C(F)(F)F)cc3)cc2CC1=O ?
PD-1 reversal: inactive; Hedgehog inh: inactive; MITF inh: inactive; NOMO-1 viab: 129

Results for Cc1nnc(SCC(=O)Nc2cccc(I)c2)s1 ?
PD-1 reversal: inactive; MITF inh: inactive; NOMO-1 viab: inactive

How did COc1ccc(NC(=O)Nc2ccc3c(c2)C(=O)N([C@@H](C)CO)C[C@@H](C)[C@H](CN(C)Cc2ccc4c(c2)OCO4)O3)cc1 do in these assays?
PD-1 reversal: inactive; Hedgehog inh: inactive; MITF inh: inactive; NOMO-1 viab: inactive

How did COc1ccc(CN(C)C[C@H]2Oc3c(NS(=O)(=O)c4cn(C)cn4)cccc3C(=O)N([C@@H](C)CO)C[C@@H]2C)cc1 do in these assays?
Hedgehog inh: inactive; MITF inh: inactive; NOMO-1 viab: inactive

What do the screens show for `Nc1nonc1-c1ccccc1`?
PD-1 reversal: inactive; Hedgehog inh: inactive; MITF inh: inactive; NOMO-1 viab: inactive

How did C[C@H](CO)N1C[C@H](C)[C@H](CN(C)Cc2ccc(C(=O)Nc3ccccc3N)cc2)Oc2ccc(NC(=O)Cc3ccccc3)cc2CC1=O do in these assays?
PD-1 reversal: inactive; MITF inh: inactive; NOMO-1 viab: 127.9

What do the screens show for `CCn1c2ccccc2c2cc(NC(=O)CN(C)S(=O)(=O)c3ccccc3)ccc21`?
MITF inh: inactive; NOMO-1 viab: inactive

How did O=C1CC(C2CCCO2)C(=O)N1c1cccc(C(F)(F)F)c1 (stereo unspecified) do in these assays?
PD-1 reversal: inactive; Hedgehog inh: inactive; MITF inh: inactive; NOMO-1 viab: inactive

How did CCn1c(CNC(=O)c2ccc(OC)c(OC)c2)n[nH]c1=S do in these assays?
PD-1 reversal: inactive; MITF inh: inactive; NOMO-1 viab: inactive

How did C[C@H]1CN([C@@H](C)CO)C(=O)c2cc(NC(=O)Nc3ccc4c(c3)OCO4)ccc2O[C@@H]1CN(C)C(=O)Nc1ccccc1 do in these assays?
PD-1 reversal: inactive; Hedgehog inh: inactive; MITF inh: inactive; NOMO-1 viab: inactive

What do the screens show for `C[C@H]1CN([C@@H](C)CO)C(=O)Cc2cc(NC(=O)CCCN(C)C)ccc2O[C@@H]1CN(C)Cc1ccc(Oc2ccccc2)cc1`?
Hedgehog inh: inactive; MITF inh: inactive; NOMO-1 viab: inactive

What do the screens show for `C[C@@H]1CN([C@@H](C)CO)C(=O)Cc2cc(NC(=O)Nc3ccc(C(F)(F)F)cc3)ccc2O[C@@H]1CN(C)Cc1ccc(Cl)c(Cl)c1`?
PD-1 reversal: inactive; Hedgehog inh: inactive; MITF inh: inactive; NOMO-1 viab: 115

Results for COc1cc([C@@H]2c3cc4c(cc3[C@@H](OC3OC5COC(C)OC5C(O)C3O)[C@H]3COC(=O)[C@H]23)OCO4)cc(OC)c1O (stereo partly specified) ?
PD-1 reversal: inactive; Hedgehog inh: inactive; MITF inh: inactive; NOMO-1 viab: 141

How did CC(=O)c1cccc(NC(=O)CSc2nnc(-c3ccccc3Cl)n2-c2ccccc2)c1 do in these assays?
PD-1 reversal: inactive; MITF inh: inactive; NOMO-1 viab: inactive

How did CCOC(=O)c1c(NC(=O)CSc2nc3ccccc3c(=O)[nH]2)sc2c1CCCC2 do in these assays?
PD-1 reversal: inactive; MITF inh: inactive; NOMO-1 viab: 107

How did O=C(O)CN(c1ccccc1)S(=O)(=O)c1ccc(Cl)cc1 do in these assays?
PD-1 reversal: inactive; MITF inh: inactive; NOMO-1 viab: inactive

What do the screens show for `COc1ccc(S(=O)(=O)Nc2ccc3c(c2)CC(=O)N([C@@H](C)CO)C[C@H](C)[C@@H](CN(C)Cc2ccc(C(F)(F)F)cc2)O3)cc1`?
PD-1 reversal: inactive; Hedgehog inh: inactive; MITF inh: inactive; NOMO-1 viab: 113

How did C[C@@H]1CN([C@@H](C)CO)C(=O)Cc2cc(NC(=O)Cc3ccccc3)ccc2O[C@@H]1CN(C)Cc1ccc(C(=O)Nc2ccccc2N)cc1 do in these assays?
PD-1 reversal: inactive; MITF inh: inactive; NOMO-1 viab: 95.8

Results for C[C@@H]1CN([C@H](C)CO)C(=O)c2cc(NS(=O)(=O)c3ccccc3)ccc2O[C@@H]1CN(C)Cc1ccc(C(=O)Nc2ccccc2N)cc1 ?
PD-1 reversal: inactive; MITF inh: inactive; NOMO-1 viab: 109

What do the screens show for `C[C@@H]1CN([C@H](C)CO)C(=O)c2cc(NS(=O)(=O)c3cn(C)cn3)ccc2O[C@@H]1CN(C)S(=O)(=O)c1cccs1`?
Hedgehog inh: inactive; MITF inh: inactive; NOMO-1 viab: inactive

Results for COC(=O)CC(O)(CCCC(C)(C)O)C(=O)O[C@@H]1C(OC)=C[C@]23CCCN2CCc2cc4c(cc2[C@@H]13)OCO4 (stereo partly specified) ?
PD-1 reversal: inactive; Hedgehog inh: 104; MITF inh: 93; NOMO-1 viab: 99

How did COc1ccc(/C=C2\C(=O)c3ccccc3OC2c2ccccc2)cc1 (stereo unspecified) do in these assays?
PD-1 reversal: inactive; Hedgehog inh: inactive; MITF inh: inactive; NOMO-1 viab: 120

How did C[C@@H]1CN([C@H](C)CO)C(=O)Cc2cc(NC(=O)Nc3cccc4ccccc34)ccc2O[C@@H]1CN(C)CC1CCCCC1 do in these assays?
PD-1 reversal: inactive; Hedgehog inh: inactive; MITF inh: inactive; NOMO-1 viab: 87

What do the screens show for `O=C(CCCCc1ccc(O)cc1)CCc1ccc(O)cc1`?
PD-1 reversal: inactive; Hedgehog inh: inactive; MITF inh: inactive; NOMO-1 viab: 104

What do the screens show for `C[C@H](CO)N1C[C@H](C)[C@@H](CN(C)Cc2ccc(C(F)(F)F)cc2)Oc2c(NC(=O)Nc3ccc(C(F)(F)F)cc3)cccc2C1=O`?
PD-1 reversal: inactive; Hedgehog inh: inactive; MITF inh: inactive; NOMO-1 viab: 105

What do the screens show for `COc1cc(N)c(Cl)cc1C(=O)N[C@H]1CCN(CCCOc2ccc(F)cc2)C[C@H]1OC`?
Hedgehog inh: inactive; MITF inh: inactive; NOMO-1 viab: inactive

What do the screens show for `C[C@H]1CN([C@@H](C)CO)C(=O)Cc2cc(N(C)C)ccc2O[C@H]1CN(C)S(=O)(=O)c1ccc(Cl)cc1`?
PD-1 reversal: inactive; Hedgehog inh: inactive; MITF inh: inactive; NOMO-1 viab: 115.3

What do the screens show for `C[C@@H]1CN([C@@H](C)CO)C(=O)c2cccc(NS(=O)(=O)c3cccs3)c2O[C@H]1CN(C)C(=O)Nc1cccc2ccccc12`?
PD-1 reversal: inactive; Hedgehog inh: inactive; MITF inh: inactive; NOMO-1 viab: inactive

What do the screens show for `COc1cccc(-c2nn(-c3ccccc3)cc2C(=O)n2nnc3ccccc32)c1`?
PD-1 reversal: inactive; MITF inh: inactive; NOMO-1 viab: 128

Results for COc1ccc(OC)c(-n2c(=S)[nH]c3cc(C(=O)NCc4ccc(F)cc4)ccc3c2=O)c1 ?
PD-1 reversal: inactive; Hedgehog inh: 77; MITF inh: inactive; NOMO-1 viab: inactive

Screening data as filed in PubChem BioAssay.
